SMILES strings stand for the structures. Calls of active or inactive are those of the source.

Test [1] in a line: E. coli DRC41 culture turbidity changes, primary screen, E. coli filamentation inducer project, strain DRC41, OD650, 48 h (AID 1152).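 Also: E. coli MC1000 strain DRC41 lacking acrAB efflux pump and sulA.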 Particulars: E. coli DRC41 (acrAB sulA), higher = more signal, called active from +8 up or from −8 down.
A short description of test [2]: small-molecule binders of probe aLefty1, primary screen, biochemical, small-molecule microarray, 635/667 nm fluorescence (AID 1153).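 Also: score merges spot fluorescence with signal-to-noise ratio from the scanned slide images.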 Particulars: higher = more signal.
Test [3] can be described thus: PSAC antagonists in infected red cells, primary screen, cell-based, P. falciparum Indochina, OD700, 1 h (AID 1154). As to conditions: P. falciparum Indochina infected RBC osmotic lysis, higher = more signal, called active from +8 up or from −8 down.
Test [4] can be described thus: PSAC antagonists in infected red cells, primary screen, cell-based, P. falciparum Indochina, OD700, 2 h (AID 1155).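 Also: lysis reports solute entry through the parasite surface anion channel PSAC; channel blockers reduce lysis of infected cells.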 As to conditions: P. falciparum Indochina infected erythrocytes, osmotic lysis OD700; higher = more signal, called active from +8 up or from −8 down.
Test [5] in a line: osmotic lysis modulators in infected erythrocytes, primary screen, PSAC antagonist project, cell-based, P. falciparum Indochina, OD700, 3 h (AID 1156). Particulars: higher = more signal, called active from +8 up or from −8 down.
Test [6] is described as follows: PSAC antagonists in infected red cells, primary screen, cell-based, P. falciparum Indochina, OD700, 18 h (AID 1157). As to conditions: P. falciparum Indochina infected erythrocytes, osmotic lysis OD700, 18 h; higher = more signal, called active from +8 up or from −8 down.
Test [7] in a line: modulators of S6 phosphorylation in cells, primary screen, cell-based, A549, cytoblot, luminescence, serum-stimulated (AID 1158).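 Also: serum-stimulated A549 lung adenocarcinoma cells; signal is phosphorylated S6 detected by cytoblot immunostaining with HRP secondary.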 Particulars: A549 phospho-S6 cytoblot, 5 h, higher = more signal.
The target in test [8] is NADPH oxidase 2 (Homo sapiens) (UniProt P04839). The test can be described thus: NOX2-dependent H2O2 signal modulators, primary screen, NOX inhibitor project, cell-based, HEK293-NOX2, PMA-stimulated, Amplex Red fluorescence (AID 1159). Also: test concentration not given here. Particulars: 45 min, higher = more signal, called active from +8 up or from −8 down.
Sequence of NADPH oxidase 2 (Homo sapiens) (P04839 whole entry, looked up): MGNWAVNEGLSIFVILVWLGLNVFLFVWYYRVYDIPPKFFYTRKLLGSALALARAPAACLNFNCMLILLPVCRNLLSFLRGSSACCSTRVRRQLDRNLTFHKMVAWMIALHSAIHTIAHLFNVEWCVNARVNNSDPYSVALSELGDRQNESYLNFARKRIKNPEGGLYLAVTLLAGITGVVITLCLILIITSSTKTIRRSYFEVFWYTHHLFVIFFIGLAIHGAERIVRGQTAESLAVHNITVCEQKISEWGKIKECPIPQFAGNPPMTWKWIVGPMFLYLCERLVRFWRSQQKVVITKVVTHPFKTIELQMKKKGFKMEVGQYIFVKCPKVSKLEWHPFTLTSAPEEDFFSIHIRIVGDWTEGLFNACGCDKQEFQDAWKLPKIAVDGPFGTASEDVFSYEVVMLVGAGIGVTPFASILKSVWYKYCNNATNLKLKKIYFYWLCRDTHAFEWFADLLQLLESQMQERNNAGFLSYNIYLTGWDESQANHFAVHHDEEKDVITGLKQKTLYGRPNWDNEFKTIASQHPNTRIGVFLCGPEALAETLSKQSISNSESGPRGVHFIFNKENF
Test [9] deals with NADPH oxidase 4 (Homo sapiens) (UniProt Q9NPH5). Briefly: NOX4-dependent H2O2 signal modulators, primary screen, NOX inhibitor project, cell-based, HEK293-NOX4, tetracycline-induced, Amplex Red fluorescence (AID 1160). Particulars: 45 min, higher = more signal, called active from +8 up or from −8 down.
Sequence of NADPH oxidase 4 (Homo sapiens) (Q9NPH5 whole entry, looked up): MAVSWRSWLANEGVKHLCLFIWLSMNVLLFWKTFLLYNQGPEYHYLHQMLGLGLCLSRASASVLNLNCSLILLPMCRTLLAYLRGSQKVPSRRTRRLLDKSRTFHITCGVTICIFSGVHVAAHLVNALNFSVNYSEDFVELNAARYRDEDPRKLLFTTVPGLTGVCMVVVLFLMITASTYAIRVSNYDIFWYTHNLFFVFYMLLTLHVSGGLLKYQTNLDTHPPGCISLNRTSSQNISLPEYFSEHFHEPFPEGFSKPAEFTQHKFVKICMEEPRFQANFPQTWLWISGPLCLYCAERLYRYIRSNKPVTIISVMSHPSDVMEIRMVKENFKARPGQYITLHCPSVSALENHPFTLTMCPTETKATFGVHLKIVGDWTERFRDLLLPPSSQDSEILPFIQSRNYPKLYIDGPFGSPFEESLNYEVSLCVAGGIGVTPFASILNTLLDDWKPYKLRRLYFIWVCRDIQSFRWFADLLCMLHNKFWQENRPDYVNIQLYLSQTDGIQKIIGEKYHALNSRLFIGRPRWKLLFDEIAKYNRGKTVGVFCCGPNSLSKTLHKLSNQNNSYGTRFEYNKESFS
Test [10] addresses NADPH oxidase 5 (Homo sapiens) (UniProt Q96PH1). Briefly: NOX5-dependent H2O2 signal modulators, primary screen, NOX inhibitor project, cell-based, HEK293-NOX5, Amplex Red fluorescence (AID 1161). Particulars: HEK293-NOX5, ionomycin, 45 min, higher = more signal.
The nature of test [11]: A549 cell viability effects, profiling panel, calcein-AM fluorescence, 48 h, basal (AID 1162). Also: test concentration not given here. Particulars: higher = more signal.
Test [12] in a line: adipocyte viability effects, profiling panel, cell-based, 3T3-L1 adipocytes, calcein-AM fluorescence, 48 h, basal (AID 1163). Also: test concentration not given here. As to conditions: 3T3-L1 adipocytes viability, higher = more signal.
A short description of test [13]: HepG2 cell viability effects, profiling panel, calcein-AM fluorescence, 48 h, basal (AID 1164). Also: test concentration not given here. Particulars: higher = more signal.
Test [14] can be described thus: MM1S cell viability effects, profiling panel, calcein-AM fluorescence, 48 h, basal (AID 1165).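 Also: viability of MM1S multiple myeloma cells under basal unstimulated conditions; test concentration not given here.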 As to conditions: higher = more signal.
Test [15] can be described thus: basal RPMI8226 viability, no added stimulus, profiling panel, cell-based, calcein-AM fluorescence, 48 h, PK04 Diversity Set (AID 1166).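 Also: cells grown under basal conditions without added stimulus; test concentration not given here.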 Particulars: RPMI8226 myeloma viability, higher = more signal.
A short description of test [16]: basal HepG2 mitochondrial membrane potential changes, profiling panel, cell-based, JC-1 fluorescence, 24 h, 100 nL compound (AID 1167). Also: test concentration not given here. As to conditions: higher = more signal.
A short description of test [17]: basal 3T3-L1 adipocyte mitochondrial potential changes, profiling panel, cell-based, JC-1 fluorescence, 3T3-L1 adipocytes, 24 h, 100 nL compound (AID 1168). Also: test concentration not given here. Particulars: JC-1 mitochondrial fluorescence, higher = more signal, called active from +8 up or from −8 down.
Test [18] can be described thus: basal RPMI8226 mitochondrial membrane potential changes, profiling panel, cell-based, JC-1 fluorescence, 24 h, 100 nL compound (AID 1169). Also: test concentration not given here. Particulars: RPMI8226 myeloma, JC-1 mitochondrial potential fluorescence, higher = more signal.
Test [19] is described as follows: basal MM1S mitochondrial membrane potential changes, profiling panel, cell-based, JC-1 fluorescence, 24 h, 100 nL compound (AID 1170). Also: test concentration not given here. Particulars: higher = more signal.
Test [20] in a line: A549 lung cancer cell viability effects, profiling panel, resazurin fluorescence, 24 h, PK04 Diversity Set (AID 1171). Also: test concentration not given here. As to conditions: higher = more signal, called active from +8 up or from −8 down. For orientation: The colour change of resazurin is a common sign of viable cells or microbes.

Sequence of NADPH oxidase 5 (Homo sapiens) (Q96PH1 whole entry, looked up): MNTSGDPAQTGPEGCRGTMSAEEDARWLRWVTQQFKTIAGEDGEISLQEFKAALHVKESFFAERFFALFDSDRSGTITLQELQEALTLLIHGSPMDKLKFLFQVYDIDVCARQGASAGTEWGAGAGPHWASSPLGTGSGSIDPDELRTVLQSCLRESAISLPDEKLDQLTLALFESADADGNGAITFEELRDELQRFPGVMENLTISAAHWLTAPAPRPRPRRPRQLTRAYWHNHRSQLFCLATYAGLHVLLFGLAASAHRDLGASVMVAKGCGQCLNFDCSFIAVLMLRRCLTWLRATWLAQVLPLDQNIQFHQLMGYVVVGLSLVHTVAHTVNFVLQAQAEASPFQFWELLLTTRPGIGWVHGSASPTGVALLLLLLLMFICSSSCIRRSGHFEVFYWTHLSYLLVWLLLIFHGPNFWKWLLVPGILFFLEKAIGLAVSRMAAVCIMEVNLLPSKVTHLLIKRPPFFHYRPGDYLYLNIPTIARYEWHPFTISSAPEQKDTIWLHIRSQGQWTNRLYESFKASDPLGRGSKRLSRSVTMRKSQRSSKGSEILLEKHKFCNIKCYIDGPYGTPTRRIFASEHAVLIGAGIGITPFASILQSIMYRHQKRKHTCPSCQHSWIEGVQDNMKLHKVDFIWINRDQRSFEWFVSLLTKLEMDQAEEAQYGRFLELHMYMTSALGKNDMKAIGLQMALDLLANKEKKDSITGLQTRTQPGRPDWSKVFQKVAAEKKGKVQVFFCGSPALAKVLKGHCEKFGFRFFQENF

As to `CC(c1ccccc1)C(O)C1C=CC2C(=O)N(c3ccccc3)C(=O)C2N1Nc1ccccc1F` (stereo not given), the z-score is 0.207 (inactive) in test [1]; 0.784 (inactive) in test [3]; -0.11 (inactive) in test [4]; -0.597 (inactive) in test [5]; -0.865 (inactive) in test [6]; 0.0297 in test [7]. The z-score is -0.652 (inactive) in test [8]; -0.714 (inactive) in test [9]; 0.381 in [10]; -0.221 in test [11]; -0.146 in [12]; -0.77 in test [13]. Besides, the z-score is 0.214 in test [14]; -0.975 in test [15]; -1.13 in test [16]; -0.994 (inactive) in test [17]; 0.387 in test [18]; -0.289 in test [19]. For the same compound, the z-score in test [20] was 0.959 (inactive). Further, the composite z-score in test [2] was determined as 0.0146.
As for `C=C(COC)C(=O)CC[C@H](OC(=O)c1cccnc1)c1ccccc1OCCO`, the z-score was 0.0928 (inactive) in test [1]; 8.77 (active) in test [3]; 0.805 (inactive) in test [4]; 0.0448 (inactive) in test [5]; 0.307 (inactive) in [6]; -0.283 in test [7]. For the same compound, the z-score in test [8] is -2.86 (inactive); in test [9] it was 0.0432 (inactive); in test [10] it was -1.26; in [11], -0.414; in test [12], -0.751; in test [13] it was -1.24. Further, the z-score in [14] was -3.3; in [15] it was -3.76; in [16] it was -0.952; in test [17], 0.0833 (inactive); in test [18] it was -0.706; in test [19] it was -2.25. In test [20], the z-score was 0.138 (inactive). In test [2], this compound returned a composite z-score of 0.473.
As for `COc1ccc([Si](C)(C)[C@@H]2[C@@H](CCn3cc([C@H](O)c4ccccc4)nn3)O[C@]3(C(=O)N(C)c4ccccc43)[C@H]2C)cc1`, the z-score is -0.702 (inactive) in test [1]; 4.2 (inactive) in test [3]; 0.579 (inactive) in [4]; 1.51 (inactive) in test [5]; 0.325 (inactive) in test [6]; 0.416 in [7]. Moreover, the z-score is 1.62 (inactive) in [8]; 0.689 (inactive) in test [9]; -1.55 in test [10]; -0.536 in test [11]; 1.27 in test [12]; -1.01 in test [13]. Also, the z-score was -2.69 in test [14]; -3.85 in test [15]; 0.988 in [16]; -0.42 (inactive) in test [17]; -0.866 in test [18]; -0.252 in [19]. Also, the z-score in test [20] was -1.89 (inactive). For the same compound, in [2], the composite z-score is -0.101.
Consider `C=CC[C@]1(C(=O)NCCN2CCOCC2)N=C(c2ccc(OCCCO)cc2)O[C@H]1c1ccccc1N=[N+]=[N-]`, for which the z-score in [1] was 1.39 (inactive); in [3], 30.7 (active); in [4], 28.6 (active); in [5], 2.5 (inactive); in test [6] it was 5.98 (inactive); in [7], -0.106. For the same compound, the z-score was -0.798 (inactive) in test [8]; 1.5 (inactive) in [9]; 0.108 in test [10]; 0.0657 in test [11]; 0.572 in test [12]; 0.353 in [13]. Moreover, the z-score is -1.05 in test [14]; -0.766 in test [15]; 1.03 in [16]; 1.98 (inactive) in [17]; -0.701 in test [18]; 0.472 in test [19]. Moreover, in [20], the z-score is 0.0624 (inactive). This compound came in with a composite z-score in [2] of 0.14.
Turning to `COC(=O)[C@@]1(Cc2ccc(F)cc2)[C@H]2c3cc(C(=O)N4CCCC4)n(Cc4ccc(Cl)c(C(F)(F)F)c4)c3C[C@H]2CN1C(=O)c1ccccc1`, the z-score in [1] is -1.31 (inactive); in [3] it was 3.16 (inactive); in [4], 0.895 (inactive); in test [5], 0.923 (inactive); in test [6] it was 1.21 (inactive); in test [7], -0.256. Moreover, the z-score is 0.71 (inactive) in test [8]; 0.705 (inactive) in test [9]; 1.31 in [10]; -0.463 in [11]; -0.286 in test [12]; -0.452 in test [13]. Besides, the z-score was -0.604 in test [14]; -2.4 in test [15]; 1.09 in test [16]; -1.33 (inactive) in [17]; -0.673 in [18]; -1.96 in [19]. The z-score in test [20] was -1.53 (inactive). In test [2], this compound displayed a composite z-score of 1.99.
Regarding `O=C(NCc1ccccc1)[C@@H]1c2ccccc2C(=O)N(Cc2cc(F)cc(C(F)(F)F)c2)[C@H]1c1ccc(CO)cc1`, the z-score in test [1] is 0.363 (inactive); in [3] it was 5.82 (inactive); in test [4], 1.23 (inactive); in test [5] it was 1.03 (inactive); in test [6], 0.156 (inactive); in [7], -0.26. The z-score was -2.01 (inactive) in test [8]; 0.598 (inactive) in [9]; -1.58 in test [10]; 1.5 in test [11]; -0.115 in [12]; 1.37 in [13]. Moreover, the z-score in test [14] was 0.105; in test [15], -0.161; in test [16], 1.88; in test [17] it was 0.079 (inactive); in [18], 0.79; in test [19], -0.511. For the same compound, the z-score in [20] was -0.811 (inactive). In [2], this compound came in with a composite z-score of 0.0455.
For `CC(C)(C)OC(=O)CC[C@]1(C(=O)NCC(O)CO)N=C(c2ccc(OCCCO)cc2)O[C@H]1c1ccccc1CN=[N+]=[N-]` (stereo not given in full), the z-score in test [1] is -0.207 (inactive); in test [3], 17.2 (active); in [4], 2.39 (inactive); in test [5], 0.471 (inactive); in test [6], 0.297 (inactive); in test [7], -0.832. In addition, the z-score in [8] was 1.38 (inactive); in test [9] it was 1.57 (inactive); in [10], 2.2; in test [11], -1.22; in [12], 0.351; in test [13], -0.504. In addition, the z-score in test [14] is -1.1; in test [15], -1.44; in test [16] it was -1.02; in [17], -0.484 (inactive); in [18] it was 0.574; in test [19], 0.649. Besides, the z-score in test [20] was -0.323 (inactive). Further, in test [2], the composite z-score worked out at 0.975.
In the case of `O=C1OCCC/C=C\[C@H]2OC34C=CCN(CCN5CCOCC5)C(=O)[C@H]3N(CCO)C(=O)[C@@H]4C12` (stereo not given in full), the z-score in test [1] is 0.216 (inactive); in test [3] it was 0.588 (inactive); in test [4], 0.921 (inactive); in test [5], 0.723 (inactive); in test [6], 0.382 (inactive); in [7] it was -0.364. The z-score in [8] is 0.61 (inactive); in test [9], -0.342 (inactive); in test [10] it was 0.494; in test [11], -1.18; in [12], 1.72; in test [13] it was -0.615. The z-score is 1.31 in test [14]; -0.832 in [15]; -0.41 in test [16]; -1.21 (inactive) in test [17]; -0.802 in test [18]; 0.533 in test [19]. Further, in test [20], the z-score is -1.99 (inactive). Further, in test [2], the composite z-score is -0.231.
For `COc1ccc([Si](C)(C)[C@H]2[C@H](CC(=O)N3CCC[C@H]3CO)O[C@@]3(C(=O)N(Cc4cccc(N5CCC5=O)c4)c4ccccc43)[C@@H]2C)cc1`, the z-score in [1] was 0.689 (inactive); in test [3], 6.65 (inactive); in test [4], 1.06 (inactive); in test [5], 1.47 (inactive); in test [6] it was 0.696 (inactive); in test [7], 0.249. Further, the z-score is 1.91 (inactive) in test [8]; 0.777 (inactive) in test [9]; 4.69 in test [10]; -0.246 in test [11]; 1.57 in [12]; -0.108 in [13]. In addition, the z-score in test [14] is -2.2; in [15], -4.11; in test [16] it was 3.25; in [17] it was -0.457 (inactive); in [18] it was -1.14; in test [19] it was 0.619. Further, the z-score in [20] was -1.2 (inactive). The composite z-score in [2] stood at 0.233.

The values are drawn from PubChem BioAssay.
